According to PubChem BioAssay (NCATS):
Inconclusive results are not listed. Values without a mark were called inactive. The source made the active and inactive calls. Unless noted, calls come from the whole dose curve; as a rule, active = well fitted inhibition curve with a large enough effect; inconclusive = small, poorly fitted or top-dose-only effect; inactive = no such curve, though single readings can be large or run the other way.

experiment: Primary qHTS for small molecule stabilizers of the endoplasmic reticulum resident proteome: Secreted ER Calcium Modulated Protein (SERCaMP) assay (AID 1508630); conditions: SH-SY5Y GLuc-SERCaMP (Gaussia luciferase released on ER calcium loss) secretion, thapsigargin, luminescence; series mostly up to 38.4 µM; activity change, negative = inhibition: at the top concentration; note: potency is the fitted concentration of half-maximal effect; for activity change, negative = inhibition: % is set by controls: 0 for no effect and ±100 for the full control effect
How it was run: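 GLuc-SERCaMP-expressing SH-SY5Y cells, pretreated 16 h with compound, are challenged with thapsigargin to empty ER calcium stores; after 4 h, coelenterazine is added directly to the medium and luminescence is imaged.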

SMILES | Potency | activity change, negative = inhibition
C=CCN1C[C@H](C)N([C@H](c2ccc(C(=O)N(CC)CC)cc2)c2cccc(OC)c2)C[C@H]1C | inactive | 
CC(C)=CC1C(C(=O)OCN2C(=O)C3=C(CCCC3)C2=O)C1(C)C (centres undefined) |  | 45.4%
CC(NC(C)(C)C)C(=O)c1cccc(Cl)c1 (centres undefined) | inactive | 
C[C@]12CCC(=O)C=C1CC[C@@H]1[C@H]3CC[C@](C)(O)[C@@]3(C)CC[C@@H]12 |  | -13.8% [at 76.3 µM]
COc1cccc2c1C(=O)c1c(O)c3c(c(O)c1C2=O)C[C@@](O)(C(=O)CO)CC3OC1CC(N2CCOC(OC)C2)C(O)C(C)O1 (some centres undefined) |  | 171%
O=C1CN=C(c2ccccc2)c2cc([N+](=O)[O-])ccc2N1 |  | 3.74%
O=C1c2ccccc2C(=O)C1C(=O)C(c1ccccc1)c1ccccc1 |  | -27.4%
CN1CCC(O)(c2ccc(F)cc2)C(C(=O)c2ccc(F)cc2)C1 (centres undefined) |  | 3.84%
ClCCN1CCCC1 |  | -27.1%
Nc1nc(N)nc(NC2CC2)n1 |  | 2.89%
COc1cccc([C@@]2(O)CCCC[C@@H]2CN(C)C)c1 |  | -17.9%
CC1(C)C(C=C(Cl)Cl)C1C(=O)OC(C#N)c1cccc(Oc2ccccc2)c1 (centres undefined) |  | 24.4%
C[C@]12CCC(=O)C=C1CC[C@@H]1[C@@H]2CC[C@@]2(C)[C@H]1CC[C@]2(C)O |  | -2.46%
CCN[C@H](C)Cc1cccc(C(F)(F)F)c1 |  | -19.3% [at 76.3 µM]
C[N+]1(CCF)[C@@H]2CC[C@H]1CC(OC(=O)C(O)(c1ccccc1)c1ccccc1)C2 (some centres undefined) |  | -25.3%
CCCOC(=O)c1cncn1C(C)c1ccccc1 (centres undefined) |  | 2.11%
O=C(N/N=C/c1ccc([N+](=O)[O-])o1)c1cc([N+](=O)[O-])cc([N+](=O)[O-])c1O |  | -19.1%
C#C[C@]1(O)CC[C@H]2[C@@H]3CCC4=CC(=O)CC[C@]4(C)[C@H]3CC[C@@]21C |  | -14.4%

SMILES | Potency | activity change, negative = inhibition
COC(=O)C(Cl)C(=O)OC |  | -1.05%
CCN[C@@H](C)Cc1cccc(C(F)(F)F)c1 |  | -0.593%
O=C(O)CCCc1ccc(N(CCCl)CCCl)cc1 | inactive | 
CCN(CC)C(=O)[C@@H]1C=C2c3cccc4[nH]cc(c34)C[C@H]2N(C)C1 |  | -26.1% [at 137 µM]
C[C@]12CCC(=O)C=C1CC[C@@H]1[C@@H]2CC[C@]2(C)C(=O)CC[C@@H]12 | inactive | 
NCCc1ccc(O)cc1 | inactive | 
O=C(CCCN1CCC2(CC1)C(=O)NCN2c1ccccc1)c1ccc(F)cc1 | 1 µM (active) | 
O=c1[nH]oc2c1CCNC2 | inactive | 
CC(C)N(CCC(C(N)=O)(c1ccccc1)c1ccccn1)C(C)C (centres undefined) | inactive | 
CCC(C)(C)c1ccc(O)cc1 |  | 7.65%
CCN(CCO)CCn1c(Cc2ccccc2)nc2c1c(=O)n(C)c(=O)n2C |  | 3.41%
O=P1(N(CCCl)CCCl)NCCCO1 (centres undefined) |  | -27.8%
CCCCC/C=C\C/C=C\C/C=C\C/C=C\CCCC(=O)NCC(=O)O |  | -20.7%
CCC1(c2ccccc2)C(=O)N(COC)C(=O)N(COC)C1=O |  | -15.8%
CC(Cc1ccccc1)N(C)Cc1ccco1 (centres undefined) |  | -17.5%
NC1=NC(=O)C(c2ccccc2)O1 (centres undefined) |  | -14.3%
CCCCCCC(=O)CCCCCC/C=C/C[C@@H](O)[C@H](O)[C@@](N)(CO)C(=O)O |  | 5.65% [at 21.6 µM]

experiment: A High-Content qHTS Against Drug Library for the Identification of Small Molecules that Inhibit DYT1 Early Onset Primary Dystonia-Associated Cell Pathology (AID 1645839; calls by dose curve); conditions: HEK293 Flp-In EGFP-delE TorsinA, punctate imaging, 48 h; series mostly up to 46.1 µM; % pathology change, negative = correction: at the top concentration
How it was run: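 Flp-In T-REx 293 cells with tetracycline-inducible EGFP-delE hTOR1A (WT EGFP-hTOR1A as reference), 800 cells/well; compound added with tetracycline, 48 h at 37 C. Fixed, permeabilized cells imaged; %pathology (punctate TorsinA) primary, cell count counterscreen.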

SMILES | % pathology change, negative = correction
C=CCN1C[C@H](C)N([C@H](c2ccc(C(=O)N(CC)CC)cc2)c2cccc(OC)c2)C[C@H]1C | 12.2%
COc1c2c(cc3c1OCO3)CCN(C)C2 | 4.5%
CC(C)=CC1C(C(=O)OCN2C(=O)C3=C(CCCC3)C2=O)C1(C)C (centres undefined) | 9.23%
CC(NC(C)(C)C)C(=O)c1cccc(Cl)c1 (centres undefined) | -1.37%
C[C@]12CCC(=O)C=C1CC[C@@H]1[C@H]3CC[C@](C)(O)[C@@]3(C)CC[C@@H]12 | -32.7% [at 91.7 µM]
COc1cccc2c1C(=O)c1c(O)c3c(c(O)c1C2=O)C[C@@](O)(C(=O)CO)CC3OC1CC(N2CCOC(OC)C2)C(O)C(C)O1 (some centres undefined) | -93.7%
O=C1CN=C(c2ccccc2)c2cc([N+](=O)[O-])ccc2N1 | -1.18%
O=C1c2ccccc2C(=O)C1C(=O)C(c1ccccc1)c1ccccc1 | -15%
CN1CCC(O)(c2ccc(F)cc2)C(C(=O)c2ccc(F)cc2)C1 (centres undefined) | -21.8%
ClCCN1CCCC1 | 2.71%
Nc1nc(N)nc(NC2CC2)n1 | 4.57%
COc1cccc([C@@]2(O)CCCC[C@@H]2CN(C)C)c1 | 16.1%
CC1(C)C(C=C(Cl)Cl)C1C(=O)OC(C#N)c1cccc(Oc2ccccc2)c1 (centres undefined) | 15.5%
C[C@]12CCC(=O)C=C1CC[C@@H]1[C@@H]2CC[C@@]2(C)[C@H]1CC[C@]2(C)O | 8.94%
CCN[C@H](C)Cc1cccc(C(F)(F)F)c1 | 17.3% [at 91.7 µM]
C[N+]1(CCF)[C@@H]2CC[C@H]1CC(OC(=O)C(O)(c1ccccc1)c1ccccc1)C2 (some centres undefined) | -1.42%
CCCOC(=O)c1cncn1C(C)c1ccccc1 (centres undefined) | 15.6%

SMILES | % pathology change, negative = correction
O=C(N/N=C/c1ccc([N+](=O)[O-])o1)c1cc([N+](=O)[O-])cc([N+](=O)[O-])c1O | -16.6%
C#C[C@]1(O)CC[C@H]2[C@@H]3CCC4=CC(=O)CC[C@]4(C)[C@H]3CC[C@@]21C | 2.18%
COC(=O)C(Cl)C(=O)OC | 18.3%
CCN[C@@H](C)Cc1cccc(C(F)(F)F)c1 | -2.34%
O=C(O)CCCc1ccc(N(CCCl)CCCl)cc1 | -21.7%
C[C@]12CCC(=O)C=C1CC[C@@H]1[C@@H]2CC[C@]2(C)C(=O)CC[C@@H]12 | 6.49%
NCCc1ccc(O)cc1 | 9%
O=C(CCCN1CCC2(CC1)C(=O)NCN2c1ccccc1)c1ccc(F)cc1 | 4.85%
O=c1[nH]oc2c1CCNC2 | 7.18%
CC(C)N(CCC(C(N)=O)(c1ccccc1)c1ccccn1)C(C)C (centres undefined) | -3.97%
CCC(C)(C)c1ccc(O)cc1 | 15.3%
CCN(CCO)CCn1c(Cc2ccccc2)nc2c1c(=O)n(C)c(=O)n2C | 11.5%
O=P1(N(CCCl)CCCl)NCCCO1 (centres undefined) | 8.8%
CCC1(c2ccccc2)C(=O)N(COC)C(=O)N(COC)C1=O | 7.91%
CC(Cc1ccccc1)N(C)Cc1ccco1 (centres undefined) | 13.8%
NC1=NC(=O)C(c2ccccc2)O1 (centres undefined) | 10.2%
CCCCCCC(=O)CCCCCC/C=C/C[C@@H](O)[C@H](O)[C@@](N)(CO)C(=O)O | 14.1% [at 19.1 µM]
